Screening results as filed in PubChem.
NPC1 promoter act – activates the NPC1 promoter. Huh7 NPC1 promoter luciferase reporter, 24 h. Potency, µM (top dose mostly 9.22 µM), without a hit: top-dose activation, usual class: activators. 2.4% of 320,000 active; note: % of control where 0% means no effect; nearly all actives have a fitted effect of over 60% in size
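NPC1 promoter–luciferase Huh7 cells; 24 h compound; luminescence.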
SMN2 splice up – enhancers of SMN2 splice variant expression | HEK293 SMN2-luciferase splicing reporter, luminescence, 30-36 h | Potency, µM (top dose mostly 46.1 µM), inactives show at the highest dose activity change, positive = activation, hits mostly activators | 2.8% of 210,000 active; note: % of control where 0% means no effect; nearly all actives have a fitted effect of over 55% in size
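HEK293 cells carry an SMN2 minigene-luciferase reporter in which exon 7 inclusion puts luciferase in frame. Cells were seeded at 2000 cells/well, attached for 10-12 hours, then exposed to compounds for 30-36 hours at 37C before ONE-Glo luminescence.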
ELG1 repair inh – blocks ELG1-dependent DNA repair in HEK293T cells | HEK293T ELG1-luciferase reporter, luminescence, 16 h; DNA damage induced by 5-fluorouridine | Potency, µM (top dose mostly 46.1 µM), inactives show at the top dose activity change, negative = inhibition, hits mostly inhibitors | AID 504467 | 2.3% of 330,000 active; note: % is set by controls: 0 for no effect and ±100 for the full control effect; nearly all actives have a fitted effect of over 55% in size
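Overnight (16 hr) co-exposure of 2,000 cells/well to 5-fluorouridine and compound at 37 °C preceded detection. Luciferase was quantified via ONE-Glo luminescence; loss of signal denotes inhibition.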
Rab9 promoter act – activates the Rab9 promoter | 2.8% of 320,000 active | Huh7 Rab9 promoter-luciferase reporter, luminescence, 24 h | Potency, µM (doses to about 9.22 µM), for the others: at the top dose activation, negative = inhibition, usual class: activators | AID 485297; note: % of control where 0% means no effect; nearly all actives have a fitted effect of over 60% in size
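Rab9 promoter-driven luciferase in stably transfected Huh7 cells; 1500 cells/well rested 2 h, exposed to compound in DMSO for 24 h at 37 °C, 5% CO2. Luminescence read 10 min after adding luciferase reagent at ambient temperature.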
ELG1 genotoxic – genotoxicity induction in ELG1-luciferase HEK293T cells | HEK293T ELG1-luciferase reporter, luminescence, 16 h | Potency, µM (highest dose often 46 µM), inactives show top-dose activity change, positive = activation, hits mostly activators | 1.3% of 330,000 active; note: % of control where 0% means no effect; nearly all actives have a fitted effect of over 60% in size
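Step 1: seed 2,000 HEK293T ELG1-luciferase cells per well. Step 2: add compound or DMSO, incubate 16 hr at 37 °C. Step 3: ONE-Glo, 30 min at room temperature, read luminescence.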
FLuc counter – firefly luciferase modulation, counter-screen for miR-21 project. purified FLuc, Km substrates, luminescence inhibition. P08659. 6.9% of 360,000 active. Potency, µM (highest dose often 57.5 µM), for the others: top-dose activity change, negative = inhibition, usual class: inhibitors;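 note: plate controls were vehicle for no effect and reference inhibitor for full effect; nearly all actives have a fitted effect of over 55% in size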
Target sequence (P08659 whole entry, looked up): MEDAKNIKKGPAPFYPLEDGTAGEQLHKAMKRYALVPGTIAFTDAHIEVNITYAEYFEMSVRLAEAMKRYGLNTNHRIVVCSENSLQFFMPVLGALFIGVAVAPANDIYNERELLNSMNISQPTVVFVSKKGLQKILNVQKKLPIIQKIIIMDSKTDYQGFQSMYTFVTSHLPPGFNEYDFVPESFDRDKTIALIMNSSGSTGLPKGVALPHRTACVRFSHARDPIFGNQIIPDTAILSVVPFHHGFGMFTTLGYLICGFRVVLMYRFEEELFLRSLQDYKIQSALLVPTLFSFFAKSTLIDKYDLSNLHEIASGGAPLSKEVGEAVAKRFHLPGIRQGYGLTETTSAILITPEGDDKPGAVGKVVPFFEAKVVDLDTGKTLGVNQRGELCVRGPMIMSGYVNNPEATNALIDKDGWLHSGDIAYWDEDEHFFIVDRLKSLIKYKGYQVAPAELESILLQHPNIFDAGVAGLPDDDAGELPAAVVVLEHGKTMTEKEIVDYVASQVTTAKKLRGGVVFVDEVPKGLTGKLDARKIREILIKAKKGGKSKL
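Biochemical qHTS of compounds, final roughly 60 µM downward over six points, against 10 nM purified firefly luciferase using Km concentrations of substrates (10 uM D-luciferin, 10 uM ATP) in Tris acetate pH 7.5 buffer; luminescence output.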
An asterisk follows results filed as active; u = inconclusive; x = not tested or not shown; [ ] = remark or other dose. This is a sample that favours compounds with a hit; in the whole collection about 9.2% have one here. Calls come from the whole dose curve; as a rule, active = well fitted curve in the direction sought with a large enough effect; inconclusive = small, poorly fitted or top-dose-only effect, or another doubt; inactive = no such curve, though single readings can be large; an effect the other way counts as inactive or inconclusive. Potency is the fitted concentration of half-maximal effect.

SMILES	NPC1 promoter act	SMN2 splice up	ELG1 repair inh	Rab9 promoter act	ELG1 genotoxic	FLuc counter
Cc1cc(C)c(CN2CCN(C(=O)Cn3cnc4c(NCc5ccccc5)ncnc43)CC2)c(C)c1	x	x	1µM*	x	1%	x
CCn1c(=O)c(CCC(=O)NCC2CCCO2)c(C)c2c(C)nn(-c3ccc(C)cc3)c21 (centres undefined)	-3%	x	-16%	-10%	-9%	1%
O=C(c1ccc2oc(CCc3ccccc3)nc2c1)N1CCC(O)CC1	1.3µM*	x	u	1µM*	u	11µM*
COCCCNC(=S)NNC(=O)c1cc(C2CC2)nc2ccccc12	-1%	x	-2%	-4%	2%	12µM*
Cn1ccsc1=NC(=O)c1ccc(S(=O)(=O)C(F)F)cc1	u	x	u	3.5µM*	u	u
Cc1ccc(-c2csc(C(C#N)=C3CCCC3)n2)cc1	3.2µM*	18µM*	u	4.5µM*	u	2.7µM*
Cc1ccc(NS(=O)(=O)c2cc(NC(=O)c3ccc4c(c3)NC(=O)CS4)ccc2Cl)c(C)c1	-4%	-81%	23µM*	-5%	-17%	u
C[n+]1nc(Nc2cccc3ccccc23)sc1-c1ccc(C(=O)O)cc1	15%	x	u	10%	5%	-2%
O=c1c(N2CCCCC2)csc2ccc(F)cc12	x	x	x	x	x	6µM*
C/C=C\C=C\C(=O)N1CC2(CC(c3cccc(NC(=O)CC)c3)=NO2)C[C@H]1C(N)=O (some centres undefined)	1%	x	22%	-6%	4%	-11%
O=C(Nn1cnnc1)c1cc(-c2cccc(Br)c2)nc2ccccc12	18%	x	u	24%	u	0.85µM*
CN(C(=O)C1CCC(=O)N(Cc2cccc(F)c2)C1)C1CCCCC1 (centres undefined)	3.2µM*	x	u	2.5µM*	u	17µM*
C/C(=N\OCc1nc2ccccc2c(=O)n1/N=C/c1cc([N+](=O)[O-])ccc1O)c1ccccc1	16%	x	u	13%	17%	24µM*
CCc1ccc(-c2cc(N)n(-c3ccccc3)n2)cc1	0.56µM*	5µM*	u	1.3µM*	2.6µM*	1.7µM*
NC(=O)c1cnn2c(C(F)(F)F)cc(-c3ccccc3)nc12	x	-8%	x	x	x	2%
COc1cccc(CNCC2CCCO2)c1 (centres undefined)	3%	x	u	9%	2%	-1%
O=[N+]([O-])c1cccc(-c2nc(-c3ccccn3)no2)c1	0.71µM*	x	u	0.4µM*	u	4.8µM*
CCOC(=O)C1=C(C)C/C(=N\NC(=O)c2ccccc2O)CC1	u	x	u	u	26%	7.6µM*
Cc1cc(OCC(=O)Nc2cnn(CCCC(=O)O)c2)ccc1Cl	0%	1%	3%	-3%	0%[9.26 µM]	2%
CC(C(=O)N1CCN(c2ccc(Cl)cc2)CC1)c1ncc(C(F)(F)F)cc1Cl (centres undefined)	1%	-25%	-10%	-4%	-9%	3%
CCOC(=O)c1scc(-c2ccc(C)cc2)c1S(=O)(=O)N1CCN(c2ccccc2)CC1	x	x	x	x	x	-2%
O=C1N[C@@H](Cc2c[nH]c3ccccc23)COC(=O)[C@H](Cc2ccc(F)cc2)C/C=C\C[C@@H]1CC(=O)N(CCO)Cc1ccccc1	x	x	23µM*	x	-9%	x
COc1ccc(N2CCN(C(=O)CSc3nc4c(c(=O)n(C)c(=O)n4C)n3C(C)C)CC2)cc1	4%	-26%	21µM*	-4%	-5%	7%
COc1ccc(N(CCCN2C(=O)c3cccc4cccc(c34)C2=O)C(=O)c2cccc(OC)c2)cc1	-1%	-21%	18µM*	-9%	-4%	-2%
O=C(NNS(=O)(=O)c1ccccc1)c1csc(-c2cccnc2)n1	-3%	x	12µM*	-2%	-8%	0%
SMILES	NPC1 promoter act	SMN2 splice up	ELG1 repair inh	Rab9 promoter act	ELG1 genotoxic	FLuc counter
Cc1ccc(CN(c2ccc(C(=O)Nc3ccc4c(c3)OCO4)cc2)S(C)(=O)=O)cc1	-3%	-1%	-13%	-1%	-3%	-16%
O=S(=O)(c1cccc(C(F)(F)F)c1)N1CCCC1c1cccnc1 (centres undefined)	3%	x	1%	-4%	-1%	-2%
Cc1noc(C)c1CSCC(=O)Nc1nc(-c2ccc(F)c(F)c2)cs1	2%	x	u	-5%	-4%	-1%
CCOC(=O)C1=NN(c2cccc(Cl)c2)C2=NC(C)=C(C(=O)OC)C(c3cccs3)N12 (centres undefined)	-12%	-10%	21µM*	-3%	-5%	0%
COc1ccc(/C=N/NC(=O)c2cc(-c3ccccc3)nc3ccccc23)c(C(=O)O)c1OC	3%	x	14%	3%	3%	7.6µM*
FC(F)(F)c1ccc(-c2nnc(-c3cccnc3)o2)cc1	u	x	u	16%	u	-18%
Oc1[nH]c2ccccc2c1/C=N/N1CCCCC1	4%	-12%	u	4%	0%	-17%
COc1cc(/C=C2/C(C)=C(C#N)c3nc(N)c(C#N)c(C)c32)ccc1OCC(=O)O	-6%	u	-17%	-6%	-8%	-11%
C/C(O)=C\c1nc2ccccc2oc1=O	-4%	1%	-14%	14%	-1%	2%
Cc1ccc(/C=N/N=C/c2ccc(C)cc2)cc1	u	u	u	u	21µM*	2.4µM*
O=C1CCC([N+](=O)[O-])C(c2cc3c(cc2Cl)OCO3)N1 (centres undefined)	-1%	x	2%	-1%	-1%	0%
CCOC(=O)c1sc(NC(=S)NC(=O)c2ccccc2)nc1C	-4%	u	u	-1%	u	u
Cc1ccc(N2CC(NC(=O)CCc3ccccc3)CC2=O)cc1 (centres undefined)	x	x	x	x	x	-5%
CCn1cc(C(=O)NCc2ccco2)c(=O)c2cc(S(=O)(=O)N3CC(C)CC(C)C3)ccc21 (centres undefined)	-5%	-47%	2.9µM*	0%	-8%	-3%
O=C(Nc1ccc(S(=O)(=O)N2CCOCC2)cc1)c1cc(-c2cc(Cl)ccc2O)n[nH]1	-26%	x	23µM*	-22%	-10%	6%
Cc1ccc(NC(=O)CSc2nnc(C)n3c2cc2sccc23)c(C)c1	x	x	x	x	x	-7%
COCC(=O)N1CCC2(CC1)CCN(c1ccccc1)CC2	x	-4%	x	x	x	x
CCOc1ccccc1CNC(=O)CCc1c(C)nn(-c2ccc(N3CCCC3)nn2)c1C	x	x	x	x	x	-11%
O=C(O)c1sccc1SCc1ccc(Cl)cc1Cl	7%	3%	22%	8%	3%	u
